By inhibition is commonly meant the drop in the measured response relative to a control, in per cent.

Molecules are shown by their SMILES. Unmarked numbers belong to inactive results. For some of these results: Results with a measured potency or affinity are listed apart. The source made the active and inactive calls. Unless noted, how the calls were made is not given here.

Experiment [1] can be described thus: antimalarial activity against Dd2 strain (AID 2302;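 active means growth inhibition above 50% at the single 2 µM test dose, taken to imply half-maximal potency below 2 µM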;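 further: 0% = DMSO untreated growth and 100% = chloroquine plus artemisinin killed control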). To be noted: P. falciparum Dd2 in RBCs, LDH growth readout, 72 h; at 2 µM; stronger effect = higher value.
Experiment [2] in a line: human hepatoma cell viability loss – ATP luminescence, cytotoxicity control for P. falciparum antimalarial project, primary screen (AID 2303;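 active means inhibition above 50%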;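 further: 0% = DMSO wells and 100% = digitonin-killed cells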). The following applies: HepG2 viability, 24-48 h, at 10 µM, stronger effect = higher value.
Experiment [3] concerns the target L-lactate dehydrogenase (Plasmodium falciparum (isolate CDC / Honduras)) (UniProt Q27743). Nature of the experiment: PfLDH activity inhibition – cell lysate, 3D7 strain, counter-screen for P. falciparum growth inhibition project (AID 2304).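 Further: 0% = vehicle and 100% = reference inhibitor.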 To be noted: P. falciparum 3D7 crude extract, LDH APAD/NBT absorbance; at 2 µM; stronger effect = higher value.
Experiment [4] is described as follows: inhibition of 3D7 malaria parasite growth – strain 3D7 (AID 2306).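 Further: 0% = DMSO wells and 100% = chloroquine plus artemisinin control wells.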 To be noted: P. falciparum 3D7 erythrocytic growth, LDH absorbance, 72 h; at 2 µM; stronger effect = higher value.
In experiment [5] the target is Calcium-dependent protein kinase 1 (Plasmodium falciparum (isolate 3D7)) (UniProt P62344). Nature of the experiment: PfCDPK1 kinase inhibitors, biochemical, TCAMS library (AID 1159585; cut-off not given, nearly all actives have IC50 up to about 0.98 µM;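 further: inhibitors leave more ATP so luminescence rises with inhibition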). The following applies: recombinant PfCDPK1, Kinase-Glo ATP depletion luminescence. On the technique in general: In Kinase-Glo more light means more ATP remaining.
In experiment [6] the target is Plasmodium falciparum protein kinase 6 (PK6, PF3D7_1337100) (UniProt Q8IDW1). Briefly: PfPK6 kinase inhibitors, biochemical, TCAMS library (AID 1159586). The following applies: recombinant PfPK6, Kinase-Glo ATP depletion luminescence.
The target in experiment [7] is Protein kinase 7 (PK7), Plasmodium falciparum 3D7 (PF3D7_0213400) (UniProt Q7YTF7). Nature of the experiment: inhibition of Plasmodium PK7 catalytic activity – biochemical, TCAMS antimalarial set, Kinase-Glo luminescence (AID 1159587). The following applies: recombinant PfPK7, Kinase-Glo ATP depletion luminescence.
The target in experiment [8] is Calcium-dependent protein kinase 4 (Plasmodium falciparum (isolate 3D7)) (UniProt Q8IBS5). Nature of the experiment: PfCDPK4 kinase inhibitors, biochemical, TCAMS library (AID 1159588; cut-off not given, nearly all actives have IC50 up to about 0.91 µM). The following applies: recombinant PfCDPK4, Kinase-Glo ATP depletion luminescence.
Sequence of Calcium-dependent protein kinase 4 (Plasmodium falciparum (isolate 3D7)) (Q8IBS5 whole entry, looked up): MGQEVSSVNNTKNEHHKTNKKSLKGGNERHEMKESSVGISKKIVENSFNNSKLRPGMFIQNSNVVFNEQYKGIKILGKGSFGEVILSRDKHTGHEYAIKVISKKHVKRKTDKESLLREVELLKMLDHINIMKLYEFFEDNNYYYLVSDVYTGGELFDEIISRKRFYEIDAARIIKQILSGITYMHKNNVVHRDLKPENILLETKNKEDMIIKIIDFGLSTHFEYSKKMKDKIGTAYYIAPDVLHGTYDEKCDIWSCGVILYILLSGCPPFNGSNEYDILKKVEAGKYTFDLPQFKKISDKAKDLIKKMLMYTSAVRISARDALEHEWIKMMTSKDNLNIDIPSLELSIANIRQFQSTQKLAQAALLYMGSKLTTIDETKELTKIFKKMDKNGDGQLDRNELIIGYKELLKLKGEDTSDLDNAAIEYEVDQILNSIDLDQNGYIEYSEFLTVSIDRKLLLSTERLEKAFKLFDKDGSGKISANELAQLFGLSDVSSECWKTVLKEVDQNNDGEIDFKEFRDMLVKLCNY

Sequence of L-lactate dehydrogenase (Plasmodium falciparum (isolate CDC / Honduras)) (Q27743 whole entry, looked up): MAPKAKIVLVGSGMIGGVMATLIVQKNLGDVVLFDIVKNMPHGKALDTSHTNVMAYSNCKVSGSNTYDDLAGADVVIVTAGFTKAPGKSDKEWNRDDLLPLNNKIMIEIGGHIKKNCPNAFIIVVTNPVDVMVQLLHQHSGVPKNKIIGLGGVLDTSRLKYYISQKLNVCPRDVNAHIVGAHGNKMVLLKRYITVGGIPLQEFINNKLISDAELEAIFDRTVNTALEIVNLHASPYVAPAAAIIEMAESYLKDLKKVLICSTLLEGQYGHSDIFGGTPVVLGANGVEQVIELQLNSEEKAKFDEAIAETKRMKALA
Sequence of Calcium-dependent protein kinase 1 (Plasmodium falciparum (isolate 3D7)) (P62344 whole entry, looked up): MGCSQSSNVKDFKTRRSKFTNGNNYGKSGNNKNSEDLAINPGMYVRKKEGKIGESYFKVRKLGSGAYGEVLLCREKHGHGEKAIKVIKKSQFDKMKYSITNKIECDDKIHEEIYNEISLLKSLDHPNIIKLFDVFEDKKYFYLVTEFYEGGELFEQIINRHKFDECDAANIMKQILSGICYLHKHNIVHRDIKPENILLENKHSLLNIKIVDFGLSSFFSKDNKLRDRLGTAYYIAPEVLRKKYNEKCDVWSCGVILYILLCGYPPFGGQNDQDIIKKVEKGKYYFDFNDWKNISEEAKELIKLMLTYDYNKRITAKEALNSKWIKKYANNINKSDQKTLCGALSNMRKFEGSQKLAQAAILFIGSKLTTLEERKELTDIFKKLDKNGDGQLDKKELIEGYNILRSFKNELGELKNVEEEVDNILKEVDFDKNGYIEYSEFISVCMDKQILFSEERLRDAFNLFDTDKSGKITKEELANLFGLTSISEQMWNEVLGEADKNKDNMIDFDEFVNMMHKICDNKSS
Sequence of Protein kinase 7 (PK7), Plasmodium falciparum 3D7 (PF3D7_0213400) (Q7YTF7 1-343): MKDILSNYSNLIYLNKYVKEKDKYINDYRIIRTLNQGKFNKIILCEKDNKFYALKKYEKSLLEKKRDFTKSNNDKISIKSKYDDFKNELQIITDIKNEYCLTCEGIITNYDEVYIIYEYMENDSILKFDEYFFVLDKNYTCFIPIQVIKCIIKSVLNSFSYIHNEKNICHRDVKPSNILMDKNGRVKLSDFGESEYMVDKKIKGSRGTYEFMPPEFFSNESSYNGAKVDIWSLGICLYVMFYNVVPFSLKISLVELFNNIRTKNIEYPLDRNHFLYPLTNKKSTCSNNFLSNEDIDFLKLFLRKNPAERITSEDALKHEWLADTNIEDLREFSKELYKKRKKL
Sequence of Plasmodium falciparum protein kinase 6 (PK6, PF3D7_1337100) (Q8IDW1 1-305): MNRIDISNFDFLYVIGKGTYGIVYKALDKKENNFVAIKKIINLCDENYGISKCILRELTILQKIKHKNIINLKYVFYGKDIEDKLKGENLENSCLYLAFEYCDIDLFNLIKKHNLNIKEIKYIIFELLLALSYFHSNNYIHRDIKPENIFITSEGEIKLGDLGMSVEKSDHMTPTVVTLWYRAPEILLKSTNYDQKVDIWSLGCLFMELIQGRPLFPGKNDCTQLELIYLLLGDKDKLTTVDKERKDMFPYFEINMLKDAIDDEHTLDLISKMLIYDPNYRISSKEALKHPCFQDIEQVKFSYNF

On to `CCOc1cc(Br)c(C(C)NC(=O)c2ccccc2)cc1OCC` (stereo not given), for which the growth inhibition in experiment [1] is 10%; in experiment [4], 92% (active). Further, the figures for the inhibition in experiment [2] and in experiment [3] were -2% and 5%, respectively. The result in experiment [5], in experiment [6], in experiment [7] and in experiment [8] was inactive.

As to `CC(CN)OCn1cnc2c(N)ncnc21` (stereo not given), the results for the growth inhibition in experiment [1] and in experiment [4] were 3% and 95% (active), respectively. For the same compound, the inhibition was 17% in experiment [2] and 4% in experiment [3]. Moreover, the outcome in experiment [5], in experiment [6], in experiment [7] and in experiment [8] was inactive.

Consider `Nc1cccc(C=CC(=O)Nc2ccnc3ccccc23)c1`, for which the growth inhibition was 60% (active) in experiment [1] and 98% (active) in experiment [4]. The inhibition in experiment [2] is 7%; in experiment [3] it was -1%. Moreover, the outcome in experiment [5], in experiment [6], in experiment [7] and in experiment [8] was inactive.

`CSc1cccc(NC(=O)Nc2ccc(I)c(OCCN(C)C)c2)c1`: the growth inhibition in experiment [1] was 19%; in experiment [4], 97% (active). For the same compound, the inhibition in experiment [2] was 14%; in experiment [3], -1%. For the same compound, the result in experiment [5], in experiment [6], in experiment [7] and in experiment [8] was inactive.

Take `O=C(/C=C/c1ccc(Cl)c(Cl)c1)NCCCCCN1CCCC(c2c[nH]c3ccccc23)C1` (stereo not given): the figures for the growth inhibition in experiment [1] and in experiment [4] were 22% and 99% (active), respectively. For the same compound, the results for the inhibition in experiment [2] and in experiment [3] were 25% and 2%, respectively. Moreover, the outcome in experiment [5], in experiment [6], in experiment [7] and in experiment [8] was inactive.

With `C=CCc1cc(Cc2cnc(N)nc2N)c2ccc(C)nc2c1O`, the results for the growth inhibition in experiment [1] and in experiment [4] were 3% and 84% (active), respectively. Moreover, the results for the inhibition in experiment [2] and in experiment [3] were 51% (active) and 0%, respectively. The outcome in experiment [5], in experiment [6], in experiment [7] and in experiment [8] was inactive.

Turning to `O=C(Nc1ccc(OC2CCN(Cc3ccsc3)CC2)c(Cl)c1)c1ccco1`, the growth inhibition in experiment [1] was 85% (active); in experiment [4], 87% (active). Besides, the inhibition in experiment [2] is 7%; in experiment [3] it was -4%. Moreover, the outcome in experiment [5], in experiment [6], in experiment [7] and in experiment [8] was inactive.

On to `C#CCNCc1ccc(-c2cccc(-c3nc4c(C)cccc4[nH]3)c2)cc1`, for which the growth inhibition in experiment [1] is 32%; in experiment [4], 100% (active). The inhibition was -4% in experiment [2] and 2% in experiment [3]. Further, the result in experiment [5], in experiment [6], in experiment [7] and in experiment [8] was inactive.

`O=C(/C=C/c1ccccc1F)NC1CCC(CCN2CCc3ccc(-c4cccnc4)cc3CC2)CC1` (stereo not given): the growth inhibition in experiment [1] is 5%; in experiment [4] it was 92% (active). In addition, the inhibition was 34% in experiment [2] and -4% in experiment [3]. Also, the outcome in experiment [5], in experiment [6], in experiment [7] and in experiment [8] was inactive.

With `Nc1nc(N)c2c(ccc3c2ccn3CCCCO)n1`, the growth inhibition in experiment [1] is 49%; in experiment [4] it was 93% (active). The inhibition was 61% (active) in experiment [2] and -2% in experiment [3]. The result in experiment [5], in experiment [6], in experiment [7] and in experiment [8] was inactive.

As for `O=C(NCCNc1nc(NCCNC(=O)Nc2ccccc2)c2ccc(=O)n(-c3c(F)cccc3F)c2n1)Nc1ccccc1`, the figures for the growth inhibition in experiment [1] and in experiment [4] were 87% (active) and 94% (active), respectively. Further, the results for the inhibition in experiment [2] and in experiment [3] were 1% and 6%, respectively. In addition, the result in experiment [5], in experiment [6], in experiment [7] and in experiment [8] was inactive.

For the compound `COc1ccc(CC(C)CON2C(N)=NC(N)=NC2(C)C)cc1` (stereo not given), the figures for the growth inhibition in experiment [1] and in experiment [4] were 96% (active) and 94% (active), respectively. Besides, the values for the inhibition in experiment [2] and in experiment [3] were 59% (active) and -9%, respectively. The result in experiment [5], in experiment [6], in experiment [7] and in experiment [8] was inactive.

Regarding `CC(C)(C)c1cc(C(=O)Nc2cccnc2)cc(C(=O)Nc2cccnc2)c1`, the growth inhibition in experiment [1] is 35%; in experiment [4], 95% (active). Moreover, the inhibition in experiment [2] was -12%; in experiment [3] it was -3%. Further, the result in experiment [5], in experiment [6], in experiment [7] and in experiment [8] was inactive.

In the case of `CC1CCN(C(=O)CSc2nc(-c3ccc(C(C)C)cc3)no2)CC1`, the growth inhibition in experiment [1] was 84% (active); in experiment [4] it was 98% (active). In addition, the inhibition in experiment [2] was -1%; in experiment [3] it was 2%. In addition, the outcome in experiment [5], in experiment [6], in experiment [7] and in experiment [8] was inactive.

For `CCCCNC(=O)[C@@H]1CCCN1C(=O)c1ccc(O)c(-c2ccc(Cl)c(Cl)c2)c1`, the results for the growth inhibition in experiment [1] and in experiment [4] were 92% (active) and 98% (active), respectively. The inhibition in experiment [2] and in experiment [3] was -1% in each case. Besides, the result in experiment [5], in experiment [6], in experiment [7] and in experiment [8] was inactive.

As to `CCc1cc(NC2CCN(C)CC2)nc(Nc2cccc(OC)c2)n1`, the growth inhibition is 37% in experiment [1] and 93% (active) in experiment [4]. The results for the inhibition in experiment [2] and in experiment [3] were 22% and -6%, respectively. For the same compound, the outcome in experiment [5], in experiment [6], in experiment [7] and in experiment [8] was inactive.

In the case of `O=C(Nc1ccc(OC2CCN(Cc3ccc(F)cc3)C2)cc1)c1cccs1` (stereo not given), the growth inhibition in experiment [1] is 92% (active); in experiment [4], 94% (active). For the same compound, the inhibition in experiment [2] was 2%; in experiment [3], 4%. Further, the outcome in experiment [5], in experiment [6], in experiment [7] and in experiment [8] was inactive.

Turning to `COc1cc(OC)c2c(C)cc(NCCCn3ccnc3)nc2c1`, the values for the growth inhibition in experiment [1] and in experiment [4] were 22% and 102% (active), respectively. Moreover, the inhibition in experiment [2] is 6%; in experiment [3], -2%. Besides, the result in experiment [5], in experiment [6], in experiment [7] and in experiment [8] was inactive.

Take `Cc1ccc(NC(=O)C(C)Sc2n[nH]c(-c3ccccc3Br)n2)cc1` (stereo not given): the growth inhibition in experiment [1] was 90% (active); in experiment [4], 89% (active). For the same compound, the inhibition in experiment [2] is 2%; in experiment [3], -4%. Further, the outcome in experiment [5], in experiment [6], in experiment [7] and in experiment [8] was inactive.

For the compound `CCOc1cc(C(=O)NC2CCN(Cc3ccccc3)CC2)ccc1-c1nc2cc(Cl)c(Cl)cc2[nH]1`, the figures for the growth inhibition in experiment [1] and in experiment [4] were 99% (active) and 101% (active), respectively. For the same compound, the inhibition in experiment [2] is 24%; in experiment [3], 2%. In addition, the outcome in experiment [5], in experiment [6], in experiment [7] and in experiment [8] was inactive.

The record behind these values is PubChem BioAssay.
